Measured values: PubChem BioAssay (NCI)
The panel holds about 83,000 compounds, 20% with a hit somewhere; the sample as a whole holds those more often.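 Negative percent growth values reflect cell death: -40 means 40% of the cells present at the start died, and -100 means all died.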 Active and inactive are the calls of the source. How the source made its calls: active means growth percent below 10; inactive means the rest.

Assays:
Assay in all cases: NCI-60 one-dose screen, 48 h (100 = growth as untreated, 0 = no growth, -100 = all killed)
Settings in all cases: 10 µM unless noted
DU-145 prostate = system: DU-145 prostate
K-562 leukemia = system: K-562 leukemia
MALME-3M melanoma = system: MALME-3M melanoma
RXF 393 renal = system: RXF 393 renal
SF-268 CNS = system: SF-268 CNS
SF-295 CNS = system: SF-295 CNS
SF-539 CNS = system: SF-539 CNS
UACC-257 melanoma = system: UACC-257 melanoma
M14 melanoma = system: M14 melanoma
MDA-MB-231 breast = system: MDA-MB-231 breast

COc1cccc(Cc2cc(-c3ccccc3)nn(CC(=O)c3ccccc3)c2=O)c1
growth (DU-145 prostate): 63.3% (inactive) | growth (K-562 leukemia): 22.5% (inactive) | growth (MALME-3M melanoma): 97.1% (inactive) | growth (RXF 393 renal): 60.1% (inactive) | growth (SF-268 CNS): 54% (inactive) | growth (SF-295 CNS): 68.1% (inactive) | growth (SF-539 CNS): 49.9% (inactive) | growth (UACC-257 melanoma): 95% (inactive) | growth (M14 melanoma): 60.3% (inactive)

COc1ccc(-c2nnc(COc3ccc(Cl)cc3Cl)o2)cc1OC
growth (DU-145 prostate): 22.6% (inactive) | growth (K-562 leukemia): 65.1% (inactive) | growth (MALME-3M melanoma): -1.79% (active) | growth (RXF 393 renal): -56.7% (active) | growth (SF-268 CNS): 45.7% (inactive) | growth (SF-295 CNS): 23.5% (inactive) | growth (SF-539 CNS): 83.6% (inactive) | growth (UACC-257 melanoma): 37.7% (inactive) | growth (M14 melanoma): 45% (inactive)

O=C1CCC/C=C\C[C@H]2C=CC(=O)/C2=C/C[C@H](CCc2cccc(C(F)(F)F)c2)O1
growth (DU-145 prostate): -44.6% (active) | growth (K-562 leukemia): 0.315% (active) | growth (MALME-3M melanoma): -25.5% (active) | growth (RXF 393 renal): -81.9% (active) | growth (SF-268 CNS): -39% (active) | growth (SF-295 CNS): -22.9% (active) | growth (SF-539 CNS): -56.7% (active) | growth (UACC-257 melanoma): -34.7% (active) | growth (M14 melanoma): -30.9% (active)

c1ccc(OCc2nnc(-c3ccc(Oc4ccccc4)cc3)o2)cc1
growth (DU-145 prostate): 99.1% (inactive) | growth (K-562 leukemia): 93.2% (inactive) | growth (MALME-3M melanoma): 101% (inactive) | growth (RXF 393 renal): 106% (inactive) | growth (SF-268 CNS): 89.2% (inactive) | growth (SF-295 CNS): 103% (inactive) | growth (SF-539 CNS): 103% (inactive) | growth (UACC-257 melanoma): 109% (inactive) | growth (M14 melanoma): 98.2% (inactive)

COc1ccc(-c2nc(NCCO)[nH]c(=O)c2C#N)cc1
growth (DU-145 prostate): 101% (inactive) | growth (K-562 leukemia): 97.1% (inactive) | growth (MALME-3M melanoma): 101% (inactive) | growth (RXF 393 renal): 117% (inactive) | growth (SF-268 CNS): 99.2% (inactive) | growth (SF-295 CNS): 97.1% (inactive) | growth (SF-539 CNS): 104% (inactive) | growth (UACC-257 melanoma): 112% (inactive) | growth (M14 melanoma): 99.9% (inactive)

O=C1/C(=C/c2ccc(F)cc2)Sc2c(Br)cccc21
growth (DU-145 prostate): 99.7% (inactive) | growth (K-562 leukemia): 80% (inactive) | growth (MALME-3M melanoma): 99.9% (inactive) | growth (RXF 393 renal): 85.8% (inactive) | growth (SF-268 CNS): 79% (inactive) | growth (SF-295 CNS): 87.3% (inactive) | growth (SF-539 CNS): 75.5% (inactive) | growth (UACC-257 melanoma): 85.9% (inactive) | growth (M14 melanoma): 92.8% (inactive)

CC1Cc2c(ncn3c(-c4ccc(F)cc4)nnc23)N(C)c2ccccc21 (configuration not stated)
growth (DU-145 prostate): 63.8% (inactive) | growth (K-562 leukemia): 70.4% (inactive) | growth (MALME-3M melanoma): 37.4% (inactive) | growth (RXF 393 renal): 66.4% (inactive) | growth (SF-268 CNS): 56.6% (inactive) | growth (SF-295 CNS): 74.1% (inactive) | growth (SF-539 CNS): 74.9% (inactive) | growth (UACC-257 melanoma): 69.7% (inactive) | growth (M14 melanoma): 59.4% (inactive)

CCC(C)(c1cc(C(C)(C)C)c(O)c(C(C)(C)C)c1)c1cc(C(C)(C)C)c(O)c(C(C)(C)C)c1
growth (DU-145 prostate): 101% (inactive) | growth (K-562 leukemia): 91.4% (inactive) | growth (MALME-3M melanoma): 94% (inactive) | growth (RXF 393 renal): 104% (inactive) | growth (SF-268 CNS): 95.4% (inactive) | growth (SF-295 CNS): 96.6% (inactive) | growth (SF-539 CNS): 105% (inactive) | growth (UACC-257 melanoma): 94.8% (inactive) | growth (M14 melanoma): 98.5% (inactive)

COc1ccc(-c2csc(NC(=O)N3CCN(c4cc5c(cc4F)c(=O)c(C(=O)O)cn5C4CC4)CC3)n2)cc1
growth (DU-145 prostate): 10.6% (inactive) | growth (K-562 leukemia): 11.7% (inactive) | growth (MALME-3M melanoma): -11.4% (active) | growth (RXF 393 renal): 34.4% (inactive) | growth (SF-268 CNS): 20% (inactive) | growth (SF-295 CNS): -4.61% (active) | growth (SF-539 CNS): 20.6% (inactive) | growth (UACC-257 melanoma): -17.6% (active) | growth (M14 melanoma): 9.8% (active)

CC/C=C\C[C@@H](O)C/C=C1/C(=O)C=C[C@H]1C/C=C\CCCC(=O)OC
growth (DU-145 prostate): 28.7% (inactive) | growth (K-562 leukemia): 2.65% (active) | growth (MALME-3M melanoma): 10.4% (inactive) | growth (RXF 393 renal): -16.8% (active) | growth (SF-268 CNS): 0.223% (active) | growth (SF-295 CNS): 80.9% (inactive) | growth (SF-539 CNS): 10.4% (inactive) | growth (UACC-257 melanoma): 56.5% (inactive) | growth (M14 melanoma): -1.62% (active)

CCCCC[C@H](O)C/C=C1/C(=O)C=C[C@@H]1C/C=C\CCCC(=O)OC
growth (DU-145 prostate): 53.2% (inactive) | growth (K-562 leukemia): 5.84% (active) | growth (MALME-3M melanoma): 107% (inactive) | growth (RXF 393 renal): 70.8% (inactive) | growth (SF-268 CNS): 34.9% (inactive) | growth (SF-295 CNS): 82.2% (inactive) | growth (SF-539 CNS): 91.3% (inactive) | growth (UACC-257 melanoma): 74.5% (inactive) | growth (M14 melanoma): 13.6% (inactive)

Cc1nc2ccccc2n1-c1ncnc2c1CC(C)c1ccccc1N2C (configuration not stated)
growth (DU-145 prostate): 96.2% (inactive) | growth (K-562 leukemia): 31.2% (inactive) | growth (MALME-3M melanoma): 105% (inactive) | growth (RXF 393 renal): 102% (inactive) | growth (SF-268 CNS): 94.2% (inactive) | growth (SF-295 CNS): 77.9% (inactive) | growth (SF-539 CNS): 93.9% (inactive) | growth (UACC-257 melanoma): 91.5% (inactive) | growth (M14 melanoma): 71.3% (inactive)

C=CCc1cc(C)ccc1NC(C(=O)NCC(=O)OC)c1ccccc1 (configuration not stated)
growth (DU-145 prostate): 112% (inactive) | growth (K-562 leukemia): 106% (inactive) | growth (MALME-3M melanoma): 105% (inactive) | growth (RXF 393 renal): 109% (inactive) | growth (SF-268 CNS): 95% (inactive) | growth (SF-295 CNS): 92.9% (inactive) | growth (SF-539 CNS): 94.5% (inactive) | growth (UACC-257 melanoma): 104% (inactive) | growth (M14 melanoma): 96.6% (inactive)

COc1cccc(-c2nc(-c3ccc(NC(=O)C(C)C)cc3)[nH]c2-c2ccnc(Br)c2)c1
growth (DU-145 prostate): 61.4% (inactive) | growth (K-562 leukemia): 1.17% (active) | growth (MALME-3M melanoma): 34.4% (inactive) | growth (MDA-MB-231 breast): 52.3% (inactive) | growth (RXF 393 renal): -31% (active) | growth (SF-268 CNS): 51.6% (inactive) | growth (SF-295 CNS): -42.9% (active) | growth (SF-539 CNS): 16% (inactive) | growth (UACC-257 melanoma): 52.8% (inactive) | growth (M14 melanoma): 40.2% (inactive)
